In PubChem BioAssay AID2557 (NMMLSC, 2010) one finds inhibition data, which are given here for 93 compounds.

For orientation: inhibition means the change of the read-out against control, counted positive when it falls.

Several values for one entry are separate records, joined by “and”; a condition that tells them apart may be missing. Identical values can stand only once. Hit rate of the full screen: of about 330,000 compounds, about 650 (0.2%) were called active. Rule as the data show it: active = inhibition above about 50%; inactive = the rest. The full list was thinned out, with actives kept by preference. Some compounds were tested as several samples or in several runs, with calls that do not always agree.

The target of the experiment is Integrin alpha-4 (Homo sapiens) (UniProt P13612). In words: VLA-4 integrin binding inhibitors – MLPCN library, flow cytometry, VLA-4 expressing cells, VLA-4 allosteric modulator project, primary screen (AID 2557). Particulars: ligand binding flow cytometry, stronger effect = higher value, about 7 µM as worked out from the volumes in the protocol. (In general: In flow cytometry, cells or beads pass a laser one at a time.)
Sequence of Integrin alpha-4 (Homo sapiens) (P13612 whole entry, looked up): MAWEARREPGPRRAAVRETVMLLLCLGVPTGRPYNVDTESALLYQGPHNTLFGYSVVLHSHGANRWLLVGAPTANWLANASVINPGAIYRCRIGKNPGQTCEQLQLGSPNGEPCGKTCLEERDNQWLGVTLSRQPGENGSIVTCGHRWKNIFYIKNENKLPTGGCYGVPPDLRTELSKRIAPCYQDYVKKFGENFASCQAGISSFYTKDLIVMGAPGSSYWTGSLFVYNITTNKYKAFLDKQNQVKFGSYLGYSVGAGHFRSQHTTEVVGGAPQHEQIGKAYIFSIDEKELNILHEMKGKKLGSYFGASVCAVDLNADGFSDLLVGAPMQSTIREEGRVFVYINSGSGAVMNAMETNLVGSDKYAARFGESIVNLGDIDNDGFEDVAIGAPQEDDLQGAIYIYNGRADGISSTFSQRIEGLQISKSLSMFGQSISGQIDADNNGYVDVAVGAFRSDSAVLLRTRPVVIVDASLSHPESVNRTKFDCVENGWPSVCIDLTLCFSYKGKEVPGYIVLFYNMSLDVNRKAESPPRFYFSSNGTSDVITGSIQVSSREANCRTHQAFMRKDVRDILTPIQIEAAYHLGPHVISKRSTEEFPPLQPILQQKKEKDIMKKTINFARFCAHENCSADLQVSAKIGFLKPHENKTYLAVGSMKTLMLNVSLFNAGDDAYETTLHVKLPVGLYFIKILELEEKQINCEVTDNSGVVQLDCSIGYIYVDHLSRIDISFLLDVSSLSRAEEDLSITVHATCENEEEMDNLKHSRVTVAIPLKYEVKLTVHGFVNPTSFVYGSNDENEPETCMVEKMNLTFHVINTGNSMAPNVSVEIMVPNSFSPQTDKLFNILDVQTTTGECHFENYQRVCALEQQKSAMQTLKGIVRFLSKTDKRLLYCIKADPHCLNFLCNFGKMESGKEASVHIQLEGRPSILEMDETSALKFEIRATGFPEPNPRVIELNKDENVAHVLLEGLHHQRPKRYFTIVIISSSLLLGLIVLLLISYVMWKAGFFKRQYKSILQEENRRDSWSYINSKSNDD
For the compound `Cc1nn(Cc2ccc(F)cc2)c(C)c1NC(=O)c1cccnc1Cl`, the inhibition was 12.2% (inactive).

On to `CCC/C(O)=C1\C(=O)CC(C)(C)CC1=Nc1ccccc1OC`, for which the inhibition was 15.2% (inactive). With `Cc1ccc2nc(SCc3cn4c(C)cc(C)nc4n3)[nH]c2c1` the figure was 9.58% (inactive); with `Cc1cc(C(=O)Nc2c(C)nn(Cc3ccccc3)c2C)on1`, 34.7% (inactive). With `Cc1cc(C(=O)NNC(=S)NC(C)c2ccccc2)cs1` (stereo not drawn) the figure was 6.13% (inactive); with `CCN(CC)S(=O)(=O)c1ccc(OC)c(NC(=O)CCc2c(C)noc2C)c1`, 9.08% (inactive); with `COCC1CCCN(Cc2nc(-c3ccc4c(c3)OCO4)no2)C1` (stereo not drawn), 9.31% (inactive). For `COC(=O)c1ccc(CN(c2ccccc2OC)S(=O)(=O)c2cccs2)o1`, the inhibition is 12.4% (inactive). Then `O=C(O)CSCC(=O)Nc1ccc(C(F)(F)F)cc1`, with 4.49% (inactive); and `CC(=O)NCC(=O)N(C)C(C(=O)Nc1ccc2c(c1)OCCO2)c1ccccc1` (stereo not drawn), with 14.2% (inactive).

With `O=C(NN1C(=O)C2C3C=CC(C4CC34)C2C1=O)c1ccc(Cl)cc1` (stereo not drawn), the inhibition is 0.6% (inactive).

On to `CC[C@@H]1CCCCc2ccccc2[C@@H](C(=O)C[C@H](O)CC(C)=O)OC1=O`, for which the inhibition is -25.7% (inactive). Then `CC(C)(C)C(=O)Cn1c(NCCO)nc2ccccc21`, with -16.2% (inactive). With `CCN(CC(=O)Nc1c(F)cccc1F)C(=O)c1ccc(S(=O)(=O)N2CCCCC2)cc1` the figure was -0.6% (inactive); with `CCc1c(O)nc(SCC(=O)Nc2ccccc2)n(C(C)CC)c1=O` (stereo not drawn), 9.62% (inactive); with `COc1ncnc2c1N=C1CC(C)(C)CC(N)=C1S2`, -11.6% (inactive).

With `Cc1cc(NC(=O)COC(=O)/C=C/c2ccc(C)o2)no1`, the inhibition was 4.12% (inactive). Then `COc1cccc(N2C(=O)CC(N3CCc4ccccc4C3)C2=O)c1` (stereo not drawn), with -4.39% (inactive); and `Cc1ccc(C2NC(=S)NC3=C2N2CCC3CC2)cc1` (stereo not drawn), with 2.28% (inactive).

`O=C(COC(=O)c1ccco1)NCc1ccc(Cl)cc1`: the inhibition was 5.08% (inactive). With `COc1cc(OC)cc(C(=O)NCC(=O)N2CCCCCCC2)c1`, the inhibition is 2.18% (inactive). With `COCCN1C(=O)C(=O)/C(=C(/O)c2ccc(S(=O)(=O)N3CCCCC3)cc2)C1c1ccc(OC)c(OC)c1` (stereo not drawn) the figure was -2.1% (inactive); with `O=C(c1cc2ccccc2o1)N1CCN(S(=O)(=O)c2ccc(Cl)s2)CC1`, 2.54% (inactive). Then `CC1O[C@@H](OC2C(O)C(C)O[C@H](OC(=O)[C@]34CCC(C)(C)C[C@H]3C3=CCC5[C@@]6(C)CC(O)C(O[C@@H]7OC(CO)C(O)[C@@H](O)[C@@H]7O)[C@@](C)(C(=O)O)C6CC[C@@]5(C)[C@]3(CO)CC4)C2O[C@H]2OC(C)[C@@H](O[C@@H]3OCC(O[C@@H]4OC(CO)C(O)[C@H](O)C4O)[C@@H](O)[C@@H]3O)[C@H](O)C2O)C(O)C(O)C1O` (stereo partly drawn), with -0.38% (inactive). Then `CC1CC(C)CN(S(=O)(=O)c2cccc(C(=O)N3C(=O)c4cccc(N)c4C3=O)c2)C1` (stereo not drawn), with 3.91% (inactive); and `CC1(C)SC2C(NC(=O)COc3ccccc3)C(=O)N2C1C(=O)O` (stereo not drawn), with 5.73% (inactive) and 56.2% (active); and `COc1ccc(OCC(=O)NNC(=O)C2CCC2)cc1`, with 13.2% (inactive).

Consider `Cc1cccc(CN2CCC(n3nccc3NC(=O)c3ccccc3C)CC2)n1`, for which the inhibition was -1.23% (inactive). Then `COc1ccc(NC(=O)NC2CC3CCCC(C2)N3Cc2ccccc2)cc1` (stereo not drawn), with 6.26% (inactive); and `Cc1[nH]c2ccccc2c1SCC(=O)Nc1nccs1`, with 4.64% (inactive). With `O=C(COC(=O)c1ccccc1O)NCc1ccco1` the figure was -3.83% (inactive). Then `NC(=O)c1ccsc1NC(=O)c1ccco1`, with -45.2% (inactive); and `COc1nc(OC)nc(N(C)CCO)n1`, with 12.5% (inactive). For `C=C(C)CNC(=S)/N=c1\scc(C)n1CC`, the inhibition is 5.83% (inactive). With `COc1ccc(C(=O)Oc2ccc(-c3nnco3)cc2)cc1S(=O)(=O)N1CCOCC1` the figure was -1.94% (inactive). Then `CN1CCN(CC(=O)Nc2cccc([N+](=O)[O-])c2)CC1`, with -3.14% (inactive); and `O=C(Nn1c(SCc2ccc([N+](=O)[O-])cc2)nc2ccccc2c1=O)c1ccc(F)cc1`, with -2.25% (inactive). Then `Cc1ccccc1CN1CCNC(=O)C1CC(=O)NCCC1=CCCCC1` (stereo not drawn), with -8.93% (inactive).

On to `FC(F)Oc1ccccc1NC(=S)Nc1cccc(Cl)c1Cl`, for which the inhibition is 21.2% (inactive). With `COc1ccccc1NC(=O)/C=C/C(N)=O` the figure was 17.5% (inactive); with `COc1cccc(NC(=O)N2C3CCCC2CC(NC(C)=O)C3)c1` (stereo not drawn), 9.9% (inactive); with `Cc1cccc2nc(CSc3nc4[nH]ncc4c(=O)n3-c3cccc(Cl)c3)cc(=O)n12`, 0.93% (inactive). With `Cc1ccc(/C=C/C(=O)OCC(=O)NCc2ccc(Cl)cc2)o1`, the inhibition is 50.7% (active). Then `CCOC(=O)c1ccc(N2C(=O)CC(N3CCN(C(=O)c4ccccc4)CC3)C2=O)cc1` (stereo not drawn), with 2.59% (inactive); and `CSCc1cc(N(C)C)nc(SCc2ccc(Cl)cc2Cl)n1`, with -0.25% (inactive); and `CCn1c(/C=N/NC(=O)c2ccc(OC)cc2)nc2ccccc21`, with -11% (inactive). In the case of `CCOC(=O)NC(=O)CSc1nnc(SCCC(=O)O)s1`, the inhibition was -3.59% (inactive). With `COc1ccc2c3c1O[C@H]1C[C@@H](O)C=C[C@@]31CCN(C)C2` the figure was 13.3% (inactive). Turning to `COC(=O)[C@@H]1C[C@@]2(O)[C@@H](O)[C@@H](O)[C@@H](O)C[C@H]2N1Cc1ccc(C)s1`, the inhibition was 23.4% (inactive). On to `N#C/C(=C/c1ccc(Cl)cc1)NC(=O)c1ccccc1`, for which the inhibition is -2.66% (inactive). With `COC(=O)[C@@]12CCCN1[C@H](c1ccc(-c3ccc(F)cc3)c(OC)c1)[C@H]1C(=O)N(C)C(=O)[C@H]12` the figure was 21.7% (inactive). Then `Cc1cc(C)c(C#N)c(SCC(=O)NN2CC(=O)N(c3ccccc3F)CC2=O)n1`, with 13.8% (inactive); and `CC/C(O)=C1\C(=O)CC(C)(C)CC1=NCCc1nc2ccccc2[nH]1`, with 55.8% (active). With `COc1ccccc1N(C(=O)Cn1nnc2ccccc21)C(C(=O)NCc1ccco1)c1ccc(C)o1` (stereo not drawn) the figure was 14% (inactive). As for `O=C(NCc1nnc(SCC(=O)N2CCC(Cc3ccccc3)CC2)o1)c1ccco1`, the inhibition was -6.21% (inactive).

Consider `CCC(C)(C)NC(=O)C(c1cccc(OC)c1OC)N(CC(C)C)C(=O)CCC(=O)Nc1cc(C)on1` (stereo not drawn), for which the inhibition is 1.27% (inactive). `Cc1cc(C(=O)OCC(=O)Nc2ccc(F)c(F)c2)c(C)o1`: the inhibition is 49.7% (active). Then `COC(=O)[C@@H]1C[C@H]2CC[C@H](O)C[C@H]2N1Cc1ccc(N2CCN(C)CC2)cc1`, with -1.75% (inactive); and `CCc1ccc2c(c1)C1(NN=C(c3ccccc3)S1)C(=O)N2` (stereo not drawn), with 92.2% (active); and `Cc1ccccc1OC(=O)Cn1c(C(F)(F)F)nc2ccccc21`, with 7.11% (inactive).

`CC(C)(C)C1CCC(C(=O)Nc2cccnc2)CC1` (stereo not drawn): the inhibition was 13.3% (inactive). `COCCCn1c(-c2cccs2)nc2nc3ccccc3nc21`: the inhibition is -3.42% (inactive). Then `CCOP(=O)(OCC)C(Nc1ccc([N+](=O)[O-])cc1)c1ccc(Cl)cc1` (stereo not drawn), with -0.81% (inactive); and `COc1ccc(Nc2cc(Sc3ccc(OC)cc3)ncn2)cc1`, with 4.33% (inactive); and `Cc1cnc(NC(=O)C2CCCC2)s1`, with 92.5% (active). Then `Cc1ccc(SCC(=O)Nc2ncc(C)s2)cc1`, with -0.13% (inactive); and `O=C(O)c1ccc(-n2cccc2)cc1O`, with 7.46% (inactive); and `O=C(Cn1cc2c(n1)CCCCC2)NCCN1CCOCC1`, with -8.14% (inactive). On to `Cc1cc(N2CCCC2=O)cc(C)c1S(N)(=O)=O`, for which the inhibition is 14.9% (inactive).

As to `COc1ccc(-n2ncc3c2CC(C)(C)CC3NC(=O)CCc2c(C)nn(C)c2C)cc1` (stereo not drawn), the inhibition was 4.43% (inactive).

For the compound `Cc1ccc(N(C(=O)CNC(=O)c2ccco2)C(C(=O)NC2CCCC2)c2ccncc2)cc1` (stereo not drawn), the inhibition is -11.3% (inactive). With `CN1CCN(C(=O)Cn2c(C(F)(F)F)nc3ccccc32)CC1` the figure was 5.72% (inactive). Then `CC1(C)S[C@@H]2[C@H](NC(=O)COc3ccccc3)C(=O)N2C1C(=O)OCc1ccccc1` (stereo partly drawn), with -9.56% (inactive). With `Cc1ccnc(NC(=O)c2ccco2)n1` the figure was 63.2% (active); with `Cc1cc(C)nc(Nc2n[nH]c(-c3ccccc3N)n2)n1`, 2.65% (inactive); with `O=C(C1CCCO1)N1CCN(C(=S)NC2CC2)CC1` (stereo not drawn), 8.17% (inactive). Turning to `CCOC(=O)c1sc(NC(=O)CSc2nc(O)c(Cc3ccccc3)c(=O)[nH]2)nc1C`, the inhibition was 2.73% (inactive). Then `COc1cccc(C2=CC(=O)C[C@H](c3ccc(F)cc3)C2)c1OC`, with 0% (inactive); and `Cc1ccc(N(CC(O)CN2CCCC2)S(=O)(=O)c2ccccc2)cc1` (stereo not drawn), with 4.52% (inactive); and `CC(=O)NC12CC3CC(C1)CC(C(=O)N1CCN(S(=O)(=O)c4cccs4)CC1)(C3)C2`, with 49.5% (active).

As to `CCNC(=S)NNC(=O)Cc1ccccc1`, the inhibition is 94.9% (active).

Consider `O=C(Nc1ccc(Br)cc1)C1CCC(=O)N1Cc1ccccc1Cl` (stereo not drawn), for which the inhibition is 28.5% (inactive). For `Cc1cccc(C)c1N1CCN(S(=O)(=O)N2CCCCC2)CC1`, the inhibition is -7.93% (inactive). Then `O=C(Cn1c(NCCO)nc2ccccc21)c1ccc(Cl)cc1Cl`, with 62.2% (active); and `Cc1cccc(NC(=O)NC2(C)CCS(=O)(=O)C2)c1` (stereo not drawn), with 7.4% (inactive).

As to `O=C(NCc1ccc2c(c1)OCO2)C12CC3CC(CC(C3)C1)C2`, the inhibition is 0.46% (inactive). With `CCCNS(=O)(=O)c1ccc2c(c1)CCCN2C(C)=O` the figure was 9.08% (inactive); with `CC1(C)Cc2cccc(OCC(=O)N3CCN(c4ccc([N+](=O)[O-])cc4)CC3)c2O1`, -21.6% (inactive); with `COc1ccccc1CNC(=O)c1ccc(Cl)c(S(=O)(=O)N2CCCC2)c1`, 4.64% (inactive). Take `CCOC(=O)c1ccc(N2C(=O)CC(N3CCC(C(=O)OCC)CC3)C2=O)cc1` (stereo not drawn): the inhibition is 24.6% (inactive). Then `O=C(CSc1ncnc2sccc12)NC1CCS(=O)(=O)C1` (stereo not drawn), with 6.26% (inactive). With `Cc1ccc(CNC(=O)CCCNC(=O)c2ccc(Cl)cc2)n1C` the figure was -1.01% (inactive); with `Cc1ccc(OCC(=O)NNC(=S)NCc2ccccc2)cc1`, -4.04% (inactive).
